From PubChem BioAssay AID1159580 (chemical genetic matrix, 2015)
Values joined by “and” are separate entries in the source; they are usually repeats but may differ in a detail not shown here. Equal values may be shown once. The whole screen tested about 5,500 compounds, of which about 2,000 (36%) were called active. Roughly 18% stayed inconclusive and do not appear here. Cut-off read from the data, not from the text of the source: active = normalized growth mostly below about 0.91 (no sharp cut-off); inconclusive = no clear call, values can overlap the other calls; inactive = mostly above about 0.92. This is one part of the list.

Assay: chemical genetic growth profiling, strain panel (AID 1159580);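 note: tested at 20 µM; growth read once vehicle control cultures reached saturation at 30 °C; 1 = growth at the plate median or of vehicle wells; lower values mean less growth of the strain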
Conditions: growth OD
[1] = S. cerevisiae deletion strains, locus YAL013W, strain DEP1, stronger effect = lower value
[2] = S. cerevisiae deletion strains, locus YBR229C, strain ROT2, stronger effect = lower value
[3] = S. cerevisiae deletion strains, locus YDL101C, strain DUN1, stronger effect = lower value
[4] = S. cerevisiae deletion strains, locus YDL134C, strain PPH21, stronger effect = lower value
[5] = S. cerevisiae deletion strains, locus YDR150W, strain NUM1, stronger effect = lower value
[6] = S. cerevisiae deletion strains, locus YEL061C, strain CIN8, stronger effect = lower value
[7] = S. cerevisiae deletion strains, locus YGR052W, strain FMP48, stronger effect = lower value
[8] = S. cerevisiae deletion strains, locus YGR078C, strain PAC10, stronger effect = lower value
[9] = S. cerevisiae deletion strains, locus YHR030C, strain SLT2, stronger effect = lower value
[10] = S. cerevisiae deletion strains, locus YHR079C, strain IRE1, stronger effect = lower value
[11] = S. cerevisiae deletion strains, locus YHR082C, strain KSP1, stronger effect = lower value
[12] = S. cerevisiae deletion strains, locus YHR087W, strain rtc3, stronger effect = lower value
[13] = S. cerevisiae deletion strains, locus YJL095W, strain BCK1, stronger effect = lower value
[14] = S. cerevisiae deletion strains, locus YJL187C, strain SWE1, stronger effect = lower value
[15] = S. cerevisiae deletion strains, locus YJR043C, strain POL32, stronger effect = lower value
[16] = S. cerevisiae deletion strains, locus YJR066W, strain TOR1, stronger effect = lower value
[17] = S. cerevisiae deletion strains, locus YJR075W, strain HOC1, stronger effect = lower value
[18] = S. cerevisiae deletion strains, locus YKL171W, strain NNK1, stronger effect = lower value
[19] = S. cerevisiae deletion strains, locus YKL190W, strain CNB1, stronger effect = lower value
[20] = S. cerevisiae deletion strains, locus YKL203C, strain TOR2, stronger effect = lower value
[21] = S. cerevisiae deletion strains, locus YLR039C, strain RIC1, stronger effect = lower value
[22] = S. cerevisiae deletion strains, locus YLR058C, strain SHM2 (second series), stronger effect = lower value
[23] = S. cerevisiae deletion strains, locus YLR085C, strain ARP6, stronger effect = lower value
[24] = S. cerevisiae deletion strains, locus YLR113W, strain HOG1, stronger effect = lower value
[25] = S. cerevisiae deletion strains, locus YLR262C, strain YPT6, stronger effect = lower value
[26] = S. cerevisiae deletion strains, locus YML094W, strain GIM5, stronger effect = lower value
[27] = S. cerevisiae deletion strains, locus YMR219W, strain ESC1, stronger effect = lower value
[28] = S. cerevisiae deletion strains, locus YMR263W, strain SAP30, stronger effect = lower value
[29] = S. cerevisiae deletion strains, locus YNL128W, strain TEP1, stronger effect = lower value
[30] = S. cerevisiae deletion strains, locus YNL153C, strain GIM3, stronger effect = lower value
[31] = S. cerevisiae deletion strains, locus YNL183C, strain NPR1, stronger effect = lower value
[32] = S. cerevisiae deletion strains, locus YNL207W, strain RIO2, stronger effect = lower value
[33] = S. cerevisiae deletion strains, locus YNL298W, strain CLA4 (second series), stronger effect = lower value
[34] = S. cerevisiae deletion strains, locus YNL322C, strain KRE1, stronger effect = lower value
[35] = S. cerevisiae deletion strains, locus YNR030W, strain Alg12, stronger effect = lower value
[36] = S. cerevisiae deletion strains, locus YOR119C, strain RIO1, stronger effect = lower value
[37] = S. cerevisiae deletion strains, locus YOR231W, strain MKK1, stronger effect = lower value
[38] = S. cerevisiae deletion strains, locus YPL055C, strain LGE1, stronger effect = lower value
[39] = S. cerevisiae deletion strains, locus YPL241C, strain CIN2, stronger effect = lower value
[40] = S. cerevisiae deletion strains, locus YPL256C, strain CLN2, stronger effect = lower value
[41] = S. cerevisiae deletion strains, locus YPR135W, strain CTF4, stronger effect = lower value
[42] = S. cerevisiae deletion strains, locus YCL061C, strain MRC1, stronger effect = lower value

Measured: normalized growth

O=[N+]([O-])c1cc(C(F)(F)F)cc([N+](=O)[O-])c1Oc1ccc(Cl)c(Cl)c1
active: [1] 0.0591 | [2] 0.062 | [3] 0.0834 | [4] 0.0454 | [5] 0.0593 | [6] 0.053 | [7] 0.12 | [8] 0.0542 | S. cerevisiae deletion strains, locus YGR229C, strain SMI1, stronger effect = lower value 0.0505 | [9] 0.0926 and 0.11 | [10] 0.11 | [11] 0.12 | [12] 0.0631 | [13] 0.12 | [14] 0.0563 | [15] 0.0569 | [16] 0.11 | [17] 0.084 | [18] 0.101 | [19] 0.0457 | [20] 0.0962 | [21] 0.0653 | [22] 0.0562 | [23] 0.0698 | [24] 0.173 | [25] 0.0617 | [26] 0.0673 | [27] 0.0518 | [28] 0.0593 | [29] 0.0548 | [30] 0.0599 | [31] 0.146 | [32] 0.108 | [33] 0.0706 | [34] 0.0592 | [35] 0.0612 | S. cerevisiae deletion strains, locus YOL006C, strain TOP1, stronger effect = lower value 0.068 | [36] 0.095 | [37] 0.113 | [38] 0.0764 | [39] 0.061 | [40] 0.135 | [41] 0.184

Cc1cc(Oc2c([N+](=O)[O-])cc(C(F)(F)F)cc2[N+](=O)[O-])c2c(Cl)ccc(C)c2n1
inactive: [42] 0.948 | [3] 0.987 | [5] 0.851 | [22] 0.951 | [24] 0.655 | [29] 0.957 | [30] 0.976 | [34] 0.948
active: [1] 0.667 | [2] 0.883 | [4] 0.887 | [6] 0.788 | [7] 0.173 | [8] 0.913 | [9] 0.271 and 0.16 | [10] 0.231 | [11] 0.27 | [12] 0.834 | [13] 0.363 | [15] 0.905 | [16] 0.29 | [17] 0.89 | [18] 0.534 | [19] 0.458 | [20] 0.459 | [21] 0.498 | [23] 0.372 | [25] 0.547 | [26] 0.805 | [27] 0.905 | [31] 0.143 | [32] 0.546 | [33] 0.668 | [35] 0.623 | [36] 0.479 | [37] 0.418 | [38] 0.44 | [39] 0.762 | [40] 0.348 | [41] 0.451

COc1ccc(Oc2ccc(C(F)(F)F)cc2[N+](=O)[O-])cc1
active: [41] 0.624
inactive: [1] 0.986 | [2] 0.96 | [42] 0.931 | [3] 0.924 | [4] 1.03 | [5] 0.886 | [6] 1.03 | [8] 0.951 | [9] 0.927 | [12] 0.993 | [14] 0.965 | [15] 0.946 | [17] 0.925 | [21] 0.901 | [22] 1.02 | [23] 0.896 | [25] 0.926 | [26] 1.06 | [27] 0.996 | [28] 0.917 | S. cerevisiae deletion strains, locus YMR307W, strain GAS1, stronger effect = lower value 0.911 | [30] 0.947 | [33] 0.987 | [34] 1.01 | [35] 0.924 | [38] 0.898 | [39] 0.952 | S. cerevisiae strains, strain wild type, stronger effect = lower value 0.978

Cc1cc(Sc2c([N+](=O)[O-])cc(C(F)(F)F)cc2[N+](=O)[O-])c(Cl)cc1Cl
inactive: S. cerevisiae deletion strains, locus YAR019C, strain CDC15, stronger effect = lower value 0.995 | S. cerevisiae deletion strains, locus YBL105C, strain PKC1, stronger effect = lower value 1 | S. cerevisiae deletion strains, locus YBR135W, strain CKS1, stronger effect = lower value 0.995 | S. cerevisiae deletion strains, locus YBR136W, strain MEC1, stronger effect = lower value 0.995 | S. cerevisiae deletion strains, locus YBR160W, strain CDC28, stronger effect = lower value 0.991 | S. cerevisiae deletion strains, locus YDL017W, strain CDC7, stronger effect = lower value 0.999 | S. cerevisiae deletion strains, locus YDL028C, strain MPS1, stronger effect = lower value 0.99 | [3] 0.995 | S. cerevisiae deletion strains, locus YDL108W, strain KIN28, stronger effect = lower value 0.995 | S. cerevisiae deletion strains, locus YDL132W, strain cdc53, stronger effect = lower value 0.99 | S. cerevisiae deletion strains, locus YDL214C, strain PRR2, stronger effect = lower value 0.98 | S. cerevisiae deletion strains, locus YDR052C, strain DBF4, stronger effect = lower value 0.993 | S. cerevisiae deletion strains, locus YDR054C, strain cdc34, stronger effect = lower value 0.99 | S. cerevisiae deletion strains, locus YDR226W, strain ADK1, stronger effect = lower value 0.978 | S. cerevisiae deletion strains, locus YDR477W, strain SNF1, stronger effect = lower value 0.959 | S. cerevisiae deletion strains, locus YER123W, strain YCK3, stronger effect = lower value 0.97 | S. cerevisiae deletion strains, locus YER133W, strain GLC7, stronger effect = lower value 0.998 | S. cerevisiae deletion strains, locus YFL009W, strain cdc4, stronger effect = lower value 0.992 | S. cerevisiae deletion strains, locus YFL029C, strain CAK1, stronger effect = lower value 1 | S. cerevisiae deletion strains, locus YFR003C, strain YPI1, stronger effect = lower value 0.997 | S. cerevisiae deletion strains, locus YFR019W, strain FAB1, stronger effect = lower value 0.964 | S. cerevisiae deletion strains, locus YFR028C, strain CDC14, stronger effect = lower value 0.996 | S. cerevisiae deletion strains, locus YGR040W, strain KSS1, stronger effect = lower value 0.964 | [7] 1.01 | S. cerevisiae deletion strains, locus YGR092W, strain DBF2, stronger effect = lower value 0.982 | [9] 0.928 | [10] 0.861 | [11] 0.988 | S. cerevisiae deletion strains, locus YHR205W, strain SCH9, stronger effect = lower value 0.911 | S. cerevisiae deletion strains, locus YIL147C, strain SLN1, stronger effect = lower value 0.996 | [13] 0.964 | S. cerevisiae deletion strains, locus YJL128C, strain PBS2, stronger effect = lower value 0.955 | S. cerevisiae deletion strains, locus YJL157C, strain FAR1, stronger effect = lower value 0.926 | S. cerevisiae deletion strains, locus YJR016C, strain ILV3, stronger effect = lower value 1 | S. cerevisiae deletion strains, locus YJR066W, strain TOR1 (second series), stronger effect = lower value 0.949 | [16] 0.961 | S. cerevisiae deletion strains, locus YKL048C, strain ELM1, stronger effect = lower value 0.987 | S. cerevisiae deletion strains, locus YKL067W, strain YNK1, stronger effect = lower value 0.994 | S. cerevisiae deletion strains, locus YKL101W, strain HSL1, stronger effect = lower value 0.995 | S. cerevisiae deletion strains, locus YKL193C, strain SDS22, stronger effect = lower value 0.999 | [20] 1 | [24] 1.02 | S. cerevisiae deletion strains, locus YLR133W, strain CKI1, stronger effect = lower value 0.96 | S. cerevisiae deletion strains, locus YLR403W, strain SFP1, stronger effect = lower value 0.931 | S. cerevisiae deletion strains, locus YML070W, strain DAK1, stronger effect = lower value 0.996 | S. cerevisiae deletion strains, locus YMR001C, strain CDC5, stronger effect = lower value 1 | S. cerevisiae deletion strains, locus YMR205C, strain PFK2 (second series), stronger effect = lower value 0.998 | S. cerevisiae deletion strains, locus YMR277W, strain FCP1, stronger effect = lower value 0.995 | S. cerevisiae deletion strains, locus YNL006W, strain LST8, stronger effect = lower value 1 | S. cerevisiae deletion strains, locus YNL020C, strain ARK1, stronger effect = lower value 0.924 | S. cerevisiae deletion strains, locus YNL161W, strain CBK1, stronger effect = lower value 0.977 | [31] 1.04 | [32] 0.991 | S. cerevisiae deletion strains, locus YNL222W, strain SSU72, stronger effect = lower value 0.991 | S. cerevisiae deletion strains, locus YNL307C, strain MCK1 (second series), stronger effect = lower value 0.974 | S. cerevisiae deletion strains, locus YOL078W, strain AVO1, stronger effect = lower value 0.995 | S. cerevisiae deletion strains, locus YOL136C, strain PFK27, stronger effect = lower value 0.926 | S. cerevisiae deletion strains, locus YOR061W, strain CKA2, stronger effect = lower value 0.967 | [36] 1.05 | [37] 0.976 | S. cerevisiae deletion strains, locus YOR329C, strain SCD5, stronger effect = lower value 0.994 | S. cerevisiae deletion strains, locus YPL031C, strain PHO85, stronger effect = lower value 0.928 | S. cerevisiae deletion strains, locus YPL153C, strain RAD53, stronger effect = lower value 0.965 | S. cerevisiae deletion strains, locus YPL204W, strain HRR25, stronger effect = lower value 0.947 | S. cerevisiae deletion strains, locus YPL209C, strain IPL1, stronger effect = lower value 0.999 | [40] 0.99 | S. cerevisiae deletion strains, locus YPR025C, strain CCL1, stronger effect = lower value 0.997 | S. cerevisiae deletion strains, locus YPR106W, strain ISR1, stronger effect = lower value 0.996 | S. cerevisiae deletion strains, locus YPR111W, strain DBF20, stronger effect = lower value 0.974 | S. cerevisiae deletion strains, strain NNK1, stronger effect = lower value 0.99 | S. cerevisiae deletion strains, strain TSCII, stronger effect = lower value 1
